We go through 34 compounds from PubChem BioAssay AID651860 (Broad Institute, 2012).

Potency and affinity values are given separately. Values without a mark were called inactive. Where a call stands in place of a potency, no number is given. Activity calls are given as the source filed them.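 Rule for the calls: active = compounds lowering HepG2 cell ATP luminescence with a fitted half-maximal concentration at most twice the top tested dose; inconclusive = flat fit with 30 to 70 percent signal loss, or poor fit; inactive = the rest.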

The nature of the test: HepG2 cell cytotoxicity, dose response, cytotoxicity control, luminescence plate reader, powder samples, set 2 (AID 651860). Conditions: HepG2 viability, CellTiter-Glo ATP luminescence, 48 h; series mostly up to 26 µM. (In general: ATP-based viability assays read luminescence as a measure of living cells.)
Turning to `O=C1c2ccccc2C(=O)N1CC1=NCCc2ccccc21`, the compound was classed as inactive.

For `Cc1cc(C)c(S(=O)(=O)Nc2ncnc3ccccc23)c(C)c1`, the outcome was inactive.

Take `COC(=O)[C@H]1CCCC[C@H]1C(=O)N1CCc2ccccc2[C@H]1CN1C(=O)c2ccccc2C1=O`: the compound was classed as inactive.

With `Cc1ccc(S(=O)(=O)NNc2nc(N3CC(O)CC3C(=O)O)nc3ccccc23)cc1` (centres undefined), the outcome was inactive.

For the compound `Cc1ccc(S(=O)(=O)NNc2nc(NCC(N)=O)nc3ccccc23)cc1`, the result was inactive.

As to `O=C(NCCO)c1ccccc1C(=O)NC[C@@H]1c2ccccc2CCN1C(=O)C1CCCCC1C(=O)O` (some centres undefined), the call was inactive.

In the case of `CC(C)OC(=O)C(C(=O)C(F)(F)F)c1cc(NS(=O)(=O)c2ccccc2)c2ccccc2c1O` (centres undefined), the outcome was inactive.

Turning to `O=C1c2ccccc2C(=O)N1C[C@@H]1c2ccccc2CCN1C(=O)OCc1ccccc1`, the compound was classed as inactive.

Regarding `COC(=O)[C@@H]1CCCC[C@@H]1C(=O)N1CCc2ccccc2[C@@H]1CN1C(=O)c2ccccc2C1=O`, the outcome was inactive.

As for `O=C(O)C1CCCCC1C(=O)N1CCc2ccccc2[C@H]1C(=O)NC12CC3CC(CC(C3)C1)C2` (some centres undefined), the call was inactive.

On to `O=C(O)[C@H]1CCCC[C@H]1C(=O)N1CCC2=C(CCCC2)C1CN1C(=O)c2ccccc2C1=O` (some centres undefined), for which the outcome was inactive.

For the compound `COC(=O)CNc1nc(NS(=O)(=O)c2c(C)cc(C)cc2C)c2ccccc2n1`, the compound was classed as inactive.

Consider `O=C(O)Cc1ccccc1C(=O)N1CCc2ccccc2[C@H]1CN1C(=O)c2ccccc2C1=O`, for which the outcome was inactive.

For `O=C(O)C1CCCCC1C(=O)N1CCCCC1CN1C(=O)c2ccccc2C1=O` (centres undefined), the compound was classed as inactive.

`NC(=O)c1ccccc1C(=O)NC[C@@H]1c2ccccc2CCN1C(=O)[C@@H]1CCCC[C@@H]1C(=O)O`: the call was inactive.

In the case of `O=C(O)c1ccccc1C(=O)NC[C@@H]1c2ccccc2CCN1C(=O)[C@@H]1CCCC[C@@H]1C(=O)O`, the result was inactive.

In the case of `O=C1c2ccccc2C(=O)N1CC1c2ccccc2CCN1C(=O)Cc1ccccc1` (centres undefined), the activity change, negative = cytotoxic was -3.5% [at 6 µM].

For the compound `Cc1ccc(S(=O)(=O)NC[C@@H]2c3ccccc3CCN2C(=O)[C@@H]2CCCC[C@@H]2C(=O)O)c(C)c1`, the outcome was inactive.

Take `O=C(Cc1ccccc1)NC[C@@H]1c2ccccc2CCN1C(=O)[C@@H]1CCCC[C@@H]1C(=O)O`: the result was inactive.

For the compound `O=C1c2ccccc2C(=O)N1C[C@H]1NCCc2ccccc21`, the call was inactive.

`O=C(NC[C@@H]1c2ccccc2CCN1C(=O)[C@@H]1CCCC[C@@H]1C(=O)O)c1ccc(CN2CCOCC2)cc1`: the compound was called inactive.

In the case of `Cc1ccc(S(=O)(=O)NNc2nc(C(C(=O)OC(C)C)C(=O)C(F)(F)F)nc3ccccc23)cc1` (centres undefined), the result was inactive.

In the case of `O=C(O)[C@H]1CCCC[C@H]1C(=O)N1CCc2ccccc2C1` (racemic), the result was inactive.

Take `CCOC(=O)C(C(=O)OCC)c1cc(CN2C(=O)c3ccccc3C2=O)c2ccccc2n1`: the compound was classed as inactive.

Regarding `O=C(O)C1CCCCC1C(=O)N1CCc2ccccc2C1c1ccccc1` (centres undefined), the call was inactive.

In the case of `COc1ccccc1CCNC(=O)[C@@H]1c2ccccc2CCN1C(=O)C1CCCCC1C(=O)O` (some centres undefined), the compound was called inactive.

Consider `Cc1ccc(S(=O)(=O)Nc2cc(C(C(=O)OC(C)C)C(=O)C(F)(F)F)c(O)c3ccccc23)c(C)c1` (centres undefined), for which the compound was called inactive.

Consider `Cc1ccccc1S(=O)(=O)Nc1cc(C(C(=O)OC(C)C)C(=O)C(F)(F)F)c(O)c2ccccc12` (centres undefined), for which the outcome was inactive.

With `O=C(O)CCCC(=O)N1CCc2ccccc2C1CN1C(=O)c2ccccc2C1=O` (centres undefined), the outcome was inactive.

Turning to `O=C(O)CC(=O)N1CCc2ccccc2C1CN1C(=O)c2ccccc2C1=O` (centres undefined), the call was inactive.

In the case of `CCOC(=O)Cc1nc(NS(=O)(=O)c2c(C)cc(C)cc2C)c2ccccc2n1`, the compound was classed as inactive.

Take `O=C(O)c1ccccc1C(=O)N1CCc2ccccc2C1CN1C(=O)c2ccccc2C1=O` (centres undefined): the call was inactive.

With `O=C(O)C1CCCCC1C(=O)N1CCc2ccccc2C1CN1C(=O)[C@H]2CCCC[C@H]2C1=O` (some centres undefined), the outcome was inactive.

As for `O=C(O)CCC(=O)N1CCc2ccccc2C1CN1C(=O)c2ccccc2C1=O` (centres undefined), the result was inactive.
